Screening results (PubChem)
Pf growth 96h – Primary qHTS for delayed death inhibitors of the malarial parasite plastid, 96 hour incubation | P. falciparum luciferase reporter growth, 96 h | Potency, µM (titrated, usually from 28.7 µM), most hits filed as inhibitors | hit rate 6.9% among 320,000 | AID 504834, 2011
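Two-generation exposure (96 h) targets delayed-death phenotype. Reporter parasites carrying integrated firefly luciferase, in red cells at 2% hematocrit and 0.05% parasitemia final, kept at 37 C, 5% CO2; luminescence loss indicates inhibition.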
NS1 function inh – qHTS Assay for Inhibitors of Influenza NS1 Protein Function; Potency, µM (top dose mostly 46.1 µM); hit rate 0.4% among 270,000; AID 2326, 2010; calls by dose curve; further: actives are rising curves; nearly all actives have a fitted effect of over 50% in size
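OD600 was taken as the measure of yeast growth restored by compound in an NS1-expressing S. cerevisiae strain. Cells had been washed out of glucose medium and diluted 1:100 into galactose -URA medium, pH 6.0.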
AMA1-RON2 inh – qHTS for Inhibitors of AMA1-RON; Towards Development of Antimalarial Drug Lead: Primary Screen; Plasmodium falciparum AMA1 (3D7) - RON2 peptide interaction; AlphaScreen AMA1-biotinylated RON2 peptide binding; Potency, µM (doses to about 58.2 µM), most hits filed as inhibitors; hit rate 0.2% among 360,000; further: nearly all actives have a fitted effect of over 45% in size
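AMA1 (3D7) with his tag at 25 nM final met compounds first, then biotinylated RON2 peptide at 25 nM; detection used donor plus acceptor beads, 10 µg/mL apiece, read by AlphaScreen after 30 min at room temperature.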
Sm TGR block – qHTS Assay for the Inhibitors of Schistosoma Mansoni Peroxiredoxins. Schistosoma mansoni thioredoxin glutathione reductase (TGR), Q962Y6. purified TGR, DTNB reduction, TNB absorbance 405 nm. Potency, µM (doses to about 114 µM), usual class: inhibitors. hit rate 3% among 360,000. AID 485364, 2010; further: nearly all actives have a fitted effect of over 60% in size
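Kinetic colorimetric format: TGR-catalysed, NADPH-driven DTNB reduction monitored via TNB absorbance. Enzyme dispensed at 20 nM; compound exposure 15 min at room temperature before reaction start.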
Pf growth 48h – Primary qHTS for delayed death inhibitors of the malarial parasite plastid, 48 hour incubation | Potency, µM (top dose mostly 28.7 µM), hits mostly inhibitors | P. falciparum luciferase growth in erythrocytes, 48 h | hit rate 5.9% among 310,000
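Luminescence readout; reporter = integrated firefly luciferase in P. falciparum. RBC culture at 2% hematocrit, 0.1% parasitemia final, 37 C/5% CO2; decreased signal taken as growth inhibition.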
Each line names hits and unclear results; the compound was inactive in the other large screens. Compounds with a hit are over-represented: about 11% of the library has one in this group of screens. Unless noted, the call rests on the fitted dose curve; in most records, active means well fitted curve in the direction sought with a large enough effect; inconclusive means small, poorly fitted or top-dose-only effect, or another doubt; inactive means no such curve, though single readings can be large; an effect the other way counts as inactive or inconclusive.

COc1ccc(NC(C)=O)cc1NC(=O)C1CCN(C(=O)Nc2ccccc2)CC1	none (no result: NS1 function inh)
N#CCCn1nc(-c2ccccc2)cc1Nc1ccccc1NC(=O)c1cccs1	Pf growth 48h 5.22µM
NNC(=O)c1nc(Cl)c(Cl)c(N)c1Cl	none
CCOC(=O)C1CCCN(c2nc3c(S(=O)(=O)c4ccc(C)c(C)c4)nnn3c3ccc(Cl)cc23)C1 (stereo unspecified)	none (no result: Pf growth 96h, NS1 function inh, AMA1-RON2 inh, Pf growth 48h)
CCOC(=O)c1ccc(NS(=O)(=O)c2cn(C)c(C)n2)cc1	none (no result: Pf growth 96h, NS1 function inh, AMA1-RON2 inh, Pf growth 48h)
O=C(CP(=O)(c1ccccc1)c1ccccc1)Nc1cccc(CP(=O)(c2ccccc2)c2ccccc2)c1	Pf growth 96h 7.4µM, Pf growth 48h inconclusive
COCCn1c(SCC(=O)N2CCc3ccccc3C2)nc2cc(Cl)ccc2c1=O	Pf growth 96h 9.3µM, Pf growth 48h inconclusive
COc1cccc(/C=N/Nc2ncnc3c2ncn3Cc2ccccc2)c1O	Pf growth 96h 2.33µM, NS1 function inh inconclusive, Pf growth 48h 1.85µM
Cc1ccc(/C=c2/sc3n(c2=O)CCCN=3)o1	Sm TGR block 11.2µM
Cc1nnc(C)n1/N=C/c1c(O)ccc2ccccc12	Sm TGR block 28.2µM
CCc1n[nH]c(=S)n1/N=C/c1c(O)ccc2ccccc12	Pf growth 96h inconclusive
O=C1c2cccc3cccc(c23)C(=O)N1/N=C/c1ccc(O)cc1O	none
COc1cccc(C2c3[nH]c4ccccc4c3C[C@H]3C(=O)N(CCCO)CC(=O)N23)c1OC (stereo partly specified)	Pf growth 96h inconclusive, Pf growth 48h inconclusive
Cc1ccc2occ(/C=N/NC(=O)c3ccccc3Br)c(=O)c2c1	Pf growth 96h 4.65µM
O=C(Cc1ccc(Cl)cc1)Nc1ccc2c(c1)C(=O)NC2=O	none
COc1ccc(NC(=O)CN(C)C(=O)CCCc2c[nH]c3ccccc23)cc1	Pf growth 96h 10.4µM, Pf growth 48h inconclusive (no result: NS1 function inh)
Cc1cc(C)c(NC(=O)Cn2c(=O)n(CCC(C)C)c(=O)c3cccnc32)c(C)c1	none (no result: Pf growth 96h, NS1 function inh, AMA1-RON2 inh, Pf growth 48h)
CCOC(=O)C1=C(O)/C(=C/c2ccc(-c3ccccc3C(=O)O)o2)SC1=Nc1ccc(C)cc1	Pf growth 96h 0.93µM, Sm TGR block inconclusive, Pf growth 48h inconclusive
CC1Oc2ccccc2N(Cc2ccccc2Cl)C1=O (stereo unspecified)	Pf growth 96h 11.7µM, Pf growth 48h inconclusive
O=C(CSc1nc2ccccc2c(=O)n1-c1ccccc1)N1CCC1	Pf growth 96h inconclusive, Pf growth 48h inconclusive (no result: NS1 function inh)
CCOC(=O)CNS(=O)(=O)c1cc(-c2nnc(Nc3cccc(O)c3)c3ccccc23)ccc1C	none (no result: Pf growth 96h, NS1 function inh, AMA1-RON2 inh, Pf growth 48h)
CC1(C)CCCC(C)(C)N1CC(O)COCCOc1ccc(Br)cc1 (stereo unspecified)	Pf growth 96h inconclusive, Pf growth 48h 5.9µM
CN(C)C1(CNC(=O)C2CCN(S(=O)(=O)c3cc(Cl)ccc3Cl)CC2)CCCCC1	Sm TGR block 25µM
CN(C)c1ccc(/C=C2\SC(N3CCCCC3)=NC2=O)cc1	Pf growth 96h 4.1µM
COc1ccc2c(Sc3ccccc3)c(C(=O)NCCN(C)C)[nH]c2c1	Sm TGR block 40µM (no result: Pf growth 96h, NS1 function inh, AMA1-RON2 inh, Pf growth 48h)
Cc1ccc(-c2nnc(Nc3ccc(C(=O)N(C)C)cc3)c3ccccc23)cc1S(=O)(=O)NCC1CCCO1 (stereo unspecified)	Pf growth 96h inconclusive, Pf growth 48h 2.3µM
CSc1ccc(NC(=O)CSc2nc3[nH]c(=O)cc(O)c3s2)cc1	none (no result: NS1 function inh)
NC(=O)c1ncn([C@@H]2O[C@H](CNCc3cc(Br)ccc3OCc3ccccc3)[C@@H](O)[C@H]2O)n1	none (no result: Pf growth 96h, NS1 function inh, Sm TGR block, Pf growth 48h)
Cc1cccc(-c2ocnc2C(=O)Nc2ncc(C)s2)c1	none (no result: Pf growth 96h, NS1 function inh, Sm TGR block, Pf growth 48h)
O=[N+]([O-])c1ccc(-n2nnnc2-c2ccccc2)c([N+](=O)[O-])c1	Pf growth 96h inconclusive, Sm TGR block 17.8µM
Cc1cc(NC(=O)c2cccs2)ncc1NC(=O)C(C)C	Pf growth 96h 2.33µM
CCOc1cccc(CN2CCCC(CCC(=O)NCc3ccccc3F)C2)c1O (stereo unspecified)	Pf growth 96h 1.47µM, Pf growth 48h inconclusive
CC(NCc1ccc(Cl)c(Cl)c1)C(O)c1ccccc1 (stereo unspecified)	Pf growth 48h inconclusive (no result: Pf growth 96h)
O=C(NCCc1cccnc1)C1CCC(=O)N(Cc2cccc(C(F)(F)F)c2)C1 (stereo unspecified)	none
C#CCOc1ccccc1/C=N/NC(=O)c1ccccc1OCc1ccccc1	Pf growth 96h 10.4µM, Pf growth 48h inconclusive
CCNC(=O)c1c2c(nc3ccccc13)C(=O)N(C1CCCCC1)C2	none (no result: Pf growth 96h, NS1 function inh, AMA1-RON2 inh, Pf growth 48h)
CCOC(=O)C1=C(C)NC(=S)NC1c1ccc(-c2ccc(Cl)cc2)o1 (stereo unspecified)	Pf growth 96h 7.38µM, Sm TGR block 22.4µM, Pf growth 48h inconclusive
C=CCc1ccc(OC)cc1	none (no result: NS1 function inh)
O=C(OCc1cn([C@H]2CN(Cc3cccs3)[C@@H](c3ccc(Cl)cc3)C[C@@H]2O)nn1)c1ccccc1	none (no result: Pf growth 96h, NS1 function inh, Sm TGR block, Pf growth 48h)
COc1ccc(OC)c(C(=O)C2COC(=O)C2)c1 (stereo unspecified)	Pf growth 48h 10µM
O=C1c2ccccc2C(=O)N1/N=C/c1ccc(O)c(O)c1O	Sm TGR block 50µM, Pf growth 48h inconclusive
O=C(CSc1nc2ccccc2c(=O)n1-c1ccccc1)N1CCc2ccccc2C1	Pf growth 96h 2.6µM, Pf growth 48h inconclusive
COc1cc(/C=N/Nc2nc(-c3ccc(S(=O)(=O)N(C)C)cc3)cs2)ccc1O	Pf growth 96h 8.28µM, NS1 function inh inconclusive, Pf growth 48h 2.08µM
CC[C@H]1CN2CCc3cc(OC)c(OC)cc3C2C[C@@H]1C[C@H]1NCCc2cc(OC)c(OC)cc21 (stereo partly specified)	Pf growth 96h 0.046µM, Pf growth 48h 0.052µM (no result: NS1 function inh)
CC(=O)N1CCN(CC(=O)Nc2ccccc2C(=O)Nc2ccccc2)CC1	none (no result: Pf growth 96h, NS1 function inh, Sm TGR block, Pf growth 48h)
C=CCc1ccc(O)c(-c2cc(CC=C)ccc2O)c1	Pf growth 96h 3.7µM, Sm TGR block 56µM, Pf growth 48h inconclusive
COc1ccc(NC(=O)CCN=C2NS(=O)(=O)c3ccccc32)cc1S(=O)(=O)N(C)C	Pf growth 96h inconclusive, Pf growth 48h inconclusive (no result: NS1 function inh)
O=C(NC1CCN(S(=O)(=O)c2ccc(Cl)cc2)CC1)C1CCCCC1	none
Cc1cccc(CN2C(=O)c3ccccc3Sc3ccc(C(=O)N4CCCC4)cc32)c1	none (no result: Pf growth 96h, NS1 function inh, AMA1-RON2 inh, Pf growth 48h)
COc1ccc(OCC(=O)Nc2cc(-c3nn(C)c(=O)c4ccccc34)ccc2N2CCOCC2)cc1	Pf growth 96h 5.86µM, Pf growth 48h inconclusive
CC1CCCN(S(=O)(=O)c2ccc3c(c2)OCCO3)C1 (stereo unspecified)	none (no result: Pf growth 96h, NS1 function inh, Sm TGR block, Pf growth 48h)
CCCOc1ccc(CSC2=NCCN2)cc1[N+](=O)[O-]	Pf growth 96h inconclusive, Pf growth 48h 14.7µM
Cc1ccc(S(=O)(=O)Cc2nc(-c3ccc(C(=O)NCc4ccccc4)cc3)oc2C)cc1	Sm TGR block 32µM (no result: Pf growth 96h, NS1 function inh, AMA1-RON2 inh, Pf growth 48h)
